Assay outcomes: PubChem BioAssay, Columbia University Molecular Screening Center
This is one part of a sample in which hits are shown more often than they occur.
VCAM1 pot – potentiators of TNFa-induced VCAM1 expression, primary screen, imaging, HUVEC, TNFa stimulus, immunofluorescence | 93,000 compounds, 0.19% hits | activation, % at 2 µM | HUVEC TNFa-stimulated VCAM-1 immunofluorescence, high-content imaging; scaled per plate to unstimulated/TNFa-only wells;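 active = activation above the screen mean plus 3 SD, with well images confirming the hit on visual review, cut at about 28% in these data, passing the limit was not always enough; inconclusive = activation above that limit but images do not confirm it; inactive = activation not above that limit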;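 note: signal is the number of cytoplasmic VCAM-1 stained grains per positive cell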
VCAM1 pot confirm – potentiators of TNFa-induced VCAM1 expression, confirmation, imaging, HUVEC, triplicate retest | shares compounds with VCAM1 pot | HUVEC TNFa-stimulated VCAM-1 immunofluorescence imaging | activation, % at 2 µM | 230 tested, under 10 active | AID 1034, 2008;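 active = activation above 30% in triplicate retests at 2 µM, then confirmed by visual review of the well images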;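 note: scaled per plate between unstimulated and TNFa-stimulated DMSO control wells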
Active calls of the source: *.

For O=C(Oc1ccc(Cl)c2cccnc12)N1CCCCCC1 the results were VCAM1 pot 5.
`Cn1c(NC(=O)C2c3ccccc3Oc3ccccc32)cc(=O)n(C)c1=O` gave VCAM1 pot -94.
`CCCN1C(=O)SC(CC(=O)Nc2ccc(C)cc2)C1=O` (centres undefined) gave VCAM1 pot 32.
Screening Cc1ccc(S(=O)(=O)/N=C(\c2ccc(Cl)cc2)N2CCOCC2)cc1 returned VCAM1 pot 6.
For CCOC(=O)CSc1nc(C2CC2)cc(-c2ccc(F)cc2)c1C#N the results were VCAM1 pot -9.
Screening CCCc1ccc(-c2cc(NC(=O)CSc3n[nH]c(N)n3)n(-c3ccccc3)n2)cc1 returned VCAM1 pot -14.
Screening CCc1nc(SCC(=O)c2cccs2)c2oc3ccccc3c2n1 returned VCAM1 pot 28* and VCAM1 pot confirm -14.
O=C(CSc1nnc(Cc2ccccc2)n1-c1cccc(Cl)c1)N1CCOCC1 was read as VCAM1 pot -2.
For CCCCP(=O)(CCCC)Cc1ccccc1O the results were VCAM1 pot -6.
For CCOc1ccccc1Nc1nnc(SCC(=O)N2CCCC2)s1 the results were VCAM1 pot 6.
`CN(C)C(=O)c1ccccc1-c1ccccc1` gave VCAM1 pot 8.
For O=C1C(Cc2ccccc2)NC(=S)N1c1ccccc1 (centres undefined) the results were VCAM1 pot -54.
For N#CCCNC(=O)CCN1CCOCC1 the results were VCAM1 pot -2.
For Cc1ccc(OCCSc2nnc(-c3cccs3)n2C)cc1 the results were VCAM1 pot 7.
For Cc1c(NC(=O)N(C)C)c(=O)n(-c2ccccc2)n1C the results were VCAM1 pot 1.
`CCC1(COC(NC(=O)c2cccnc2)(C(F)(F)F)C(F)(F)F)COC1` gave VCAM1 pot 4.
Screening Cc1ccccc1-c1nc(Cc2ccccc2)no1 returned VCAM1 pot 9.
For Cc1ccc(NC(=O)CN(C)CC(=O)Nc2c(C)cccc2C)c(Br)c1 the results were VCAM1 pot -6.
For COc1cccc(NC(=O)c2ccn(C)n2)c1 the results were VCAM1 pot -7.
CCCC1=C(C(=O)OCC)C(c2c(C)nn(-c3ccccc3)c2Cl)C(C#N)=C(N)O1 (centres undefined) was read as VCAM1 pot 44* and VCAM1 pot confirm -24.
COc1ccc(/C=N\NS(=O)(=O)c2ccc(Cl)cc2)cc1COc1ccccc1[N+](=O)[O-] was read as VCAM1 pot 2.
CCc1nnc(NC(=O)CN2CCOCC2)s1 was read as VCAM1 pot 85* and VCAM1 pot confirm -10.
COc1ccc(CCC(C)NC2C3CC4CC(C3)CC2C4)cc1 (centres undefined) was read as VCAM1 pot -1.
Screening O=C(Nc1ccc(N2CCCC2)c(Cl)c1)c1cccnc1 returned VCAM1 pot 4.
CC(C)(C)NC(=O)C(=O)NNC(=O)C12CC3CC(CC(C3)C1)C2 was read as VCAM1 pot -5.
Screening COC(=O)C1=C(C)N(c2ccc(F)cc2)C(=O)C1 returned VCAM1 pot -7.
CC(=O)c1ccc(N2CCN(S(=O)(=O)c3cccc(S(=O)(=O)N4CCOCC4)c3)CC2)cc1 was read as VCAM1 pot -8.
Screening O=C1C=C(O)CC(c2ccc(Cl)cc2)C1 (centres undefined) returned VCAM1 pot -3.
For CCCn1c(SCC(=O)NCc2ccco2)nnc1C(C)C the results were VCAM1 pot -84.
CCOc1ccc(-c2nc(-c3cccnc3)no2)cc1 was read as VCAM1 pot 3.
`S=C(NN=C1CCCCCC1)Nc1ccc(Cl)cc1` gave VCAM1 pot 35* and VCAM1 pot confirm -25.
For O=C1CSC(c2ccccn2)N1c1ccccc1 (centres undefined) the results were VCAM1 pot 34* and VCAM1 pot confirm -16.
`CCCN(CCC)C(=O)CSc1nc2ccccc2c(=O)n1C1CCCC1` gave VCAM1 pot 63* and VCAM1 pot confirm -8.
Cc1cc(C)c2cc(CN(Cc3ccc4c(c3)OCO4)Cc3nnnn3Cc3ccco3)c(=O)[nH]c2c1 was read as VCAM1 pot 54* and VCAM1 pot confirm -5.
COc1ccc(Br)cc1-c1noc(-c2ccccc2)n1 was read as VCAM1 pot 2.
